GLP1R inv ag = qHTS of GLP-1 Receptor Inverse Agonists (Inhibition Mode); Potency, µM (doses to about 38.3 µM), for inactives: at the top dose activity change, negative = inhibition, most hits filed as inhibitors; AID 624417, 2012; hit rate 1.6% among 410,000; HEK293 GLP-1R CRE-luciferase, luminescence, 24 h; GLP-1R form is constitutively active; Glucagon-like peptide 1 receptor (Homo sapiens), P43220; note: % is set by controls: 0 for no effect and ±100 for the full control effect; nearly all actives have a fitted effect of over 55% in size
Target sequence (P43220 whole entry, looked up): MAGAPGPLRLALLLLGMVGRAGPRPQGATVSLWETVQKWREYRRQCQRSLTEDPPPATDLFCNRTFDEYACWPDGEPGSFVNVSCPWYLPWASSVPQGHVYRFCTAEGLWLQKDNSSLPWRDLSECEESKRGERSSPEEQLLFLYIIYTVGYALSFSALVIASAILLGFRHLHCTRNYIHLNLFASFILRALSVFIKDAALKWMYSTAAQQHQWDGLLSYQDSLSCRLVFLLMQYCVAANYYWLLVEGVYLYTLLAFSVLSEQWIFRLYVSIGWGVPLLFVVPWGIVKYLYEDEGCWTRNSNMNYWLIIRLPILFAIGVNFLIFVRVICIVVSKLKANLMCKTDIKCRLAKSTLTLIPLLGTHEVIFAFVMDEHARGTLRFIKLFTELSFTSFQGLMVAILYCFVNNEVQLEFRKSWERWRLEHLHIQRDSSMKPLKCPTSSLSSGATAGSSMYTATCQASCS
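Assay principle: reduced luminescence from a cAMP-responsive reporter in HEK293 cells co-expressing a constitutively active GLP-1R. Conditions: 24 hr compound incubation, 37 deg C, 5% CO2.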
BRCA1 expr up = qHTS Assay to Identify Small Molecule Activators of BRCA1 Expression. MCF7-BRCA1-FFLuc reporter, luminescence, 48 h; response scale: scaled: vehicle 0%, 10 µM genistein 100%. Potency, µM (titrated, usually from 46.1 µM), for the others: at the highest dose activation, actives largely listed as activators. hit rate 1.1% among 380,000; note: nearly all actives have a fitted effect of over 80% in size
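Cells: MCF7-BRCA1-FFLuc, 2000/well. Exposure: 48 h, 37 °C, 5% CO2. Read: luminescence, 15 min post-substrate. Controls: genistein 10 microM (maximal activation), DMSO (neutral).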
Mito fusion act = qHTS Assay for Small Molecule Inhibitors of Mitochondrial Division or Activators of Mitochondrial Fusion; S. cerevisiae fusion-defective mutant growth rescue, CellTiterGlo 48 h; hit rate 0.23% among 320,000; AID 485298, 2010; Potency, µM (doses to about 46.1 µM), for inactives: at the highest dose growth rescue (activation), hits mostly activators; note: % of control where 0% means no effect; nearly all actives have a fitted effect of over 45% in size
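S. cerevisiae fusion-defective temperature-sensitive mutants (e.g. fzo1-1, mgm1-5) grown 48 h at 37C in YPEG (ethanol/glycerol non-fermentable) medium with 23 nl compound per well; growth rescue read as CellTiterGlo luminescence.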
GLP1R ag = qHTS of GLP-1 Receptor Agonists; Glucagon-like peptide 1 receptor (Homo sapiens), P43220; HEK293 GLP-1R CRE-luciferase, luminescence, 4-6 h; cells express a hypersensitive GLP-1R form; Potency, µM (titrated, usually from 45.6 µM), for the others: top-dose activation, actives largely listed as activators; hit rate 0.007% among 380,000; AID 624172, 2012; note: % of control where 0% means no effect
GLP1R cytotox = qHTS of GLP-1 Receptor Inverse Agonists: Cytotox Screen | Potency, µM (top dose mostly 38.3 µM), for inactives: top-dose activity change, negative = inhibition, actives largely listed as inhibitors | HEK293 cAMP-luciferase reporter cells, luminescence, 24 h | AID 624418, 2012 | hit rate 0.13% among 410,000;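 note: loss of luciferase light is scored as toxicity; % is set by controls: 0 for no effect and ±100 for the full control effect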
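To flag toxic compounds, the library was rerun on cells for 24 hr at 37 deg C and 5% CO2. Viability-linked luminescence was captured 12 min after adding luciferase detection reagent.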
Active calls of the source: *; ? = inconclusive; nt = no result shown. Only some compounds are listed: those with a hit (about 2.8% of all), similar ones and a draw of the others. Calls come from the whole dose curve; as a rule, active = well fitted curve in the direction sought with a large enough effect; inconclusive = small, poorly fitted or top-dose-only effect, or another doubt; inactive = no such curve, though single readings can be large; an effect the other way counts as inactive or inconclusive. Potency is the fitted concentration of half-maximal effect.

SMILES | GLP1R inv ag | BRCA1 expr up | Mito fusion act | GLP1R ag | GLP1R cytotox
C=CCN=c1scc(-c2ccccc2)n1/N=C/c1ccccn1 | 11µM* | ? | 21% | 11% | ?
Cc1cc(C)cc(NC(=O)CN2C(=O)CSc3ccc(S(=O)(=O)N4CCCC4)cc32)c1 | ? | nt | nt | nt | -4%
CCC(=O)NC(c1ccc(OC)cc1)c1c(O)ccc2ccccc12 (configuration not stated) | 3.5µM* | -33% | -1% | -5% | -28%
C[C@H]1CN([C@@H](C)CO)C(=O)Cc2cc(NC(=O)CCC(F)(F)F)ccc2O[C@H]1CN(C)S(=O)(=O)c1ccc(Cl)cc1 | ? | -52% | nt | 3% | -21%
Cc1ccc(NC(=O)CSCc2ccco2)cc1 | 2% | 10µM* | 15% | 18% | -15%
CC(C)CC(=O)NC(=S)Nc1ccc(N2CCN(C(=O)c3cccs3)CC2)cc1 | 10µM* | -36% | 2% | 11% | 0%
CC(C)n1nccc1N(Cc1ccc(Cl)cc1)S(=O)(=O)c1ccccc1 | ? | -34% | -2% | 2% | -1%
COCCCN(C(=O)C1CCCCC1)c1c(N)n(Cc2ccccc2)c(=O)[nH]c1=O | -2% | -4% | nt | -8% | 4%
C/C(=N/NC(=O)c1ccco1)c1ccc(NC(=O)c2ccc(F)cc2)cc1 | -19% | 7.1µM* | nt | 10% | -2%
COc1ccc(O)c(/C=N/N2CCCCC2)c1 | 0% | 10µM* | -7% | 19% | -5%
Clc1ccc(-c2csc(N3CCCCCC3)n2)cc1 | 21% | 0% | -11% | 0% | 10%
O=C(O)CCCc1ccc2c(c1)CCc1ccccc1-2 | -7% | -8% | 12% | 11% | -1%
COc1cc(NC(=O)NC(C)c2c(-n3cccc3)sc3c2CCCC3)cc(OC)c1OC (configuration not stated) | 11µM* | nt | nt | nt | 1%
Cc1ccnc(NC(=O)c2oc3ccccc3c2C)c1 | 11µM* | -21% | 12% | 0% | 8%
O=C(Nc1cccc(-c2csc(Nc3ccccc3)n2)c1)c1ccccc1 | 8.9µM* | -16% | -36% | -5% | -27%
O=C(NCc1ccccc1)C1C(c2ccc3c(c2)OCO3)=Nc2ccccc2N1C(=O)c1cccc(C(F)(F)F)c1 (configuration not stated) | ? | nt | nt | nt | -3%
CC(NC(=O)CCC(=O)NC(C)C1COc2ccccc2O1)C1COc2ccccc2O1 (configuration not stated) | 8.9µM* | -25% | 0% | 6% | -14%
c1ccc(OCCn2c(COc3ccccc3)nc3ccccc32)cc1 | ? | nt | nt | nt | 16%
O=C1/C(=C/c2cccs2)CCC/C1=C\c1cccs1 | ? | -51% | 2% | 1% | -17%
COC(=O)[C@]1(Cc2ccccc2)N[C@H](c2ccc(-c3cccc(Cl)c3)c(OC)c2)[C@@H]2C(=O)N(C)C(=O)[C@@H]21 | 3.2µM* | -60% | nt | 4% | -5%
CCOC(=O)c1cc(C(=O)c2cc(Cl)ccc2O)coc1=N | -8% | -9% | -1% | 9% | 5%
COC(C)(C)[C@H](O)COc1c2ccoc2cc2oc(=O)ccc12 | 17% | 0% | -8% | 4% | 7%
Cc1ccc(-n2[nH]c(=O)c(-c3ccccn3)c2C)cc1 | 1µM* | -101% | 2% | -4% | ?
Nc1nc(SCC(=O)Nc2ncc(C(F)(F)F)cc2Cl)n[nH]1 | 20% | -3% | 18% | 0% | 6%
O=c1c2ccccc2nc(-c2ccccc2)n1O | -8% | -2% | nt | -5% | 16%
SMILES | GLP1R inv ag | BRCA1 expr up | Mito fusion act | GLP1R ag | GLP1R cytotox
CC1=NN(C(C#N)c2ccc([N+](=O)[O-])cc2)C(C)(C)C1 (configuration not stated) | 0% | 7% | -4% | 10% | 0%
FC(F)(F)c1ccccc1C1=CC(c2ccccc2)n2ncnc2N1 (configuration not stated) | 22% | 3% | nt | 17% | 145%
O=C(CCc1ccccc1)N1CCc2c([nH]c3ccccc23)C1c1ccc(Cl)cc1 (configuration not stated) | ? | nt | nt | nt | 1%
CCc1ccccc1NC(=O)c1ccc(-c2csc(C)n2)cc1 | 24% | 3.5µM* | 1% | 20% | -5%
COc1ccc(F)cc1NC(=O)C1CCN(c2nc(-c3ccc(OC)c(OC)c3)no2)CC1 | -1% | nt | nt | nt | -14%
CCn1c(Cc2ccccc2)nnc1SCC(=O)Nc1nc(C)c(C)s1 | 2% | -1% | 0% | -10% | -2%
O=C(CN1C(=O)NC2(CCc3ccccc32)C1=O)Nc1cccc(Cl)c1 (configuration not stated) | 11µM* | -33% | nt | 0% | -2%
CC(=O)N(Cc1ccc(F)cc1)C1=C(NCc2ccccc2)C(=O)c2ccccc2C1=O | 10µM* | -92% | -2% | -12% | ?
COc1cc(-c2nc(-c3ccc4c(c3)-c3ccccc3S4(=O)=O)c(-c3ccccc3)[nH]2)cc(OC)c1OC | 1.6µM* | 0% | -1% | -2% | 142%
CC1=NN(C(=O)c2ccccc2Br)C(O)(c2ccc(Cl)cc2)C1 (configuration not stated) | 3.2µM* | -12% | 2% | 11% | 4%
COc1cccc(N2CCN(C(=O)c3c(C)oc4ncnc(N5CCOCC5)c34)CC2)c1 | 0% | nt | nt | nt | -5%
O=C(CN1C(=O)C(=O)c2ccccc21)OCN1C(=O)c2ccccc2C1=O | 4% | 0% | -5% | -2% | -1%
CCOC(=O)[C@H]1[C@H]2COc3ccc(Cl)cc3[C@@H]2N2C(=O)c3cc(Br)ccc3NC(=O)[C@@]12C | 3.5µM* | -58% | ? | -2% | 1%
COC(=O)C1=CN(Cc2ccc(F)cc2)C=C(C(=O)OC)C1c1cc(OC)c(OC)c(OC)c1 | 9% | -38% | -1% | 6% | 39%
N#Cc1ccccc1Cn1cc(C#N)c2ccccc21 | ? | -8% | 12% | 3% | 23%
Brc1ccc2[nH]c3c(c2c1)CCC3 | ? | -34% | -2% | -2% | -4%
CN(C)c1ccc(Nc2nc(N)c3ccccc3n2)cc1 | 2µM* | -96% | -15% | -4% | -12%
COc1ccc(S(=O)(=O)N2CCCCCC2)cc1C(=O)N(C)Cc1ccc(C(C)(C)C)cc1 | 5.6µM* | -34% | -7% | 8% | -2%
Cc1cccc(OCC(=O)N(Cc2ccc(N(C)C)cc2)Cc2ccco2)c1C | 10µM* | nt | nt | nt | 2%
O=C(O)c1ccc(N=Nc2c(O)[nH]c3ccc(Br)cc23)cc1 | 20% | 5.6µM* | 14% | 10% | 17%
CCN(CC)CCN=CC1=C(O)CNC1=O | 1% | 0% | 2% | -10% | 13%
CCCNC(=S)N1CCC(n2cnc3ccccc32)CC1 | 18% | -8% | -3% | -2% | 1%
CC(C(=O)Nc1ccc(C#N)cc1)N(C)CC(=O)Nc1cccc(F)c1 (configuration not stated) | 5% | 18% | 0% | -7% | 6%
Clc1ccc(-c2nc(CSc3ccccn3)cs2)cc1 | ? | 10µM* | nt | -2% | 3%

Assay outcomes as filed in PubChem BioAssay.
